High-throughput results from PubChem.
An excerpt weighted towards active compounds, which were near 21% of everything screened.
Pf growth 96h = inhibits malaria parasite growth, 96 h; P. falciparum luciferase reporter growth, 96 h; Potency, µM (top dose mostly 28.7 µM), hits mostly inhibitors; actives 6.9% (n = 320,000); AID 504834
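Parasite growth measured via integrated firefly luciferase reporter in P. falciparum. Infected erythrocytes at 2% hematocrit, 0.05% parasitemia final were treated 96 hours at 37 C under 5% CO2, and luminescence was read.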
SARS PLpro yeast = inhibitors of SARS-CoV papain-like protease in yeast | S. cerevisiae expressing SARS-CoV PLpro, growth rescue | Potency, µM (top dose mostly 32.9 µM), hits mostly activators | actives 0.19% (n = 330,000); calls by dose curve; also: nearly all actives have a fitted effect of over 55% in size
Pf growth 48h = inhibits P. falciparum growth in the first generation, 48 h; P. falciparum luciferase growth in erythrocytes, 48 h; Potency, µM (top dose mostly 28.7 µM), most hits filed as inhibitors; actives 5.9% (n = 310,000)
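Here the parasites carry a stable luciferase gene and grow inside erythrocytes in Albumax-based RPMI medium with compound for one erythrocytic cycle. Activity is scored as loss of luminescent signal.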
Shiga inhibitor = blocks Shiga toxin action in Vero cells; inhibition, % at 38.7 µM; actives 9.2% (n = 290,000); Vero cells, Shiga toxin protein synthesis inhibition reporter; in the data active = inhibition mostly above about 28%, no sharp cut-off; inactive = mostly below about 43%
Cycloheximide cs = affects cycloheximide protein synthesis inhibition readout, counter-screen | max response, % | AID 2314 | cell reporter, cycloheximide protein synthesis inhibition counterscreen | actives 12% (n = 300,000); in the data active = max response mostly above about 13%, no sharp cut-off; inactive = mostly below about 14%; also: read at 38.3 µM for the half of the compounds with a filed dose
NS1 function inh = influenza NS1 inhibition. Potency, µM (series often up to 46.1 µM). AID 2326. actives 0.4% (n = 270,000); calls by dose curve; also: actives are rising curves; nearly all actives have a fitted effect of over 50% in size
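In this qHTS, NS1 from influenza A is expressed in budding yeast, where it slows growth. Cells are switched from glucose to 2% galactose medium (pH 6.0, -URA), treated with compound, and growth recovery is read at OD600.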
Numbers stand for hits; i = inactive; ? = inconclusive; nt = not tested or not shown; + = active, no number; [ ] = remark or other dose. Unless noted, calls follow the shape of the dose curve; as a rule, active = well fitted inhibition curve with a large enough effect; inconclusive = small, poorly fitted or top-dose-only effect, or another doubt; inactive = no such curve, though single readings can be large or run the other way.

SMILES	Pf growth 96h	SARS PLpro yeast	Pf growth 48h	Shiga inhibitor	Cycloheximide cs	NS1 function inh
COc1ccc2ncc(OC(C)=O)cc2c1	i	i	i	i	14.0	i
CC(=O)Nc1c(O)nc(SCC(=O)Nc2ccc(C(C)=O)cc2)[nH]c1=O	i	i	i	134	47	i
COc1ccc(-c2nn(-c3ccccc3)cc2N)cc1	i	i	i	183	61	nt
Cc1ccccc1COc1ccc(/C(O)=C2/C(=O)C(=O)N(CCCn3ccnc3)C2c2ccco2)cc1 (stereo not drawn)	?	i	i	i	i	i
Cc1ccccc1OCCOc1cccc(/C=N/NC(=O)Cc2nnc(N)s2)c1	i	i	i	136.9	38.3	i
Cc1ccc2c(c1)c1nnc(SCC(=O)Nc3ccc(N(C)C)cc3)nc1n2CC(=O)O	i	i	i	i	i	i
O=C(/C=C/c1cccc([N+](=O)[O-])c1)NCC1CCCO1 (stereo not drawn)	i	i	i	i	i	i
CCOC(=O)c1cnc2ccc(OCC)cc2c1NCc1ccccc1OC	i	i	11.7µM	i	i	i
CC1=C(/C=C\C(=O)O)C(C)(C)CCC1	nt	nt	nt	nt	nt	i
O=C(Cn1cnc2scc(-c3ccc(Br)cc3)c2c1=O)N1CCOCC1	i	i	i	i	i	i
O=C(COc1cccc2cccnc12)N1CCc2ccccc21	i	i	i	63.1	18.4	i
COc1ccc(C2N(c3ccc(Cl)cc3)N=C(C(C)=O)N(C)N2C(C)=O)cc1 (stereo not drawn)	?	i	?	i	i	nt
CCOc1ccc(NC(=O)CN2C(=O)C3CC=CCC3C2=O)cc1 (stereo not drawn)	i	i	i	i	27	i
O=C(CSc1nc2ccccc2[nH]1)Nc1ccc(N2CCOCC2)cc1	?	i	?	30	16	i
Clc1cccc(CSc2nccn2-c2ccccc2)c1	?	i	?	i	i	i
CCOc1ccc(N(CC(=O)NCc2ccccc2C)S(C)(=O)=O)cc1	i	i	i	68	42	i
Cc1ccc(N(Cc2ccccc2)C(=O)c2ccc(Cl)c(S(=O)(=O)N3CCOCC3)c2)cc1	9.28µM	i	13.1µM	nt	nt	nt
Nc1nc2nc(-c3cccs3)cc(C(F)(F)F)n2n1	i	i	i	i	i	i
Cc1[nH]c2ccccc2c1/C=N/NC(=O)CCC(=O)Nc1ccccc1	i	i	i	i	i	i
Cc1cc(SCC(N)=O)nc(SCC(=O)c2ccccc2)n1	i	i	i	i	i	i
O=C(c1ccc(Br)cc1)c1cc2ccc(O)cc2oc1=O	i	i	i	i	i	i
c1ccn(-c2ccc(-c3ccn[nH]3)cc2)c1	i	i	i	91	37	nt
O=C(c1ccc(=O)[nH]c1)N1CCN(S(=O)(=O)c2ccccc2)CC1	i	i	i	i	i	i
COc1ccccc1C(=O)NC(=O)Nc1cccc(Cl)c1	?	i	i	130	49	i
CC1(C)CC(=O)C2=C(C1)c1c(ccc3ccccc13)NC2c1ccco1 (stereo not drawn)	nt	i	?	i	i	i
SMILES	Pf growth 96h	SARS PLpro yeast	Pf growth 48h	Shiga inhibitor	Cycloheximide cs	NS1 function inh
COc1cc(SC)ccc1C(=O)N(C)Cc1ccccc1	i	i	i	i	21.7	i
CSc1ncc(C(=O)Nc2ccc(Br)cn2)c(C)n1	1.85µM	i	?	55.7	23.3	i
COc1ccc(Cl)cc1C(=O)O/N=C(\N)c1ccc(Cl)cc1	?	i	i	i	i	i
O=C(NCCc1ccccc1)c1ccccc1F	i	i	i	108.8	35.5	i
Cc1cc(C(=O)OCC(=O)N2CCN(C(=O)c3ccco3)CC2)c(C)n1-c1ccc(F)cc1	i	i	12µM	i	i	i
CCOC(=O)C1=C(C)NC(C)=C(C(=O)OCC)C1c1ccccc1C=CC(=O)OC(C)(C)C	8.5µM	nt	13µM	nt	nt	nt
N/C(=N\OC(=O)CCCc1ccccc1)c1ccccc1	i	i	i	i	31	i
COc1cccc(NC(=O)COC(=O)c2sccc2C)c1	nt	i	nt	nt	nt	nt
CC1(C)CC(=O)c2cn3nc(C(F)(F)F)nc3nc2C1	nt	i	i	i	i	i
Cc1ccc(NC(=O)c2cccc(NC3=NC4CS(=O)(=O)CC4S3)c2)cc1 (stereo not drawn)	i	i	i	i	i	i
O=C(N/N=C/c1ccc(O)cc1O)c1ccc(NC(=O)C2CCCCC2)cc1	?	i	?	i	i	i
Cc1cc(=O)oc(C)c1C(=O)Nc1ccc2ncccc2c1	nt	i	9.28µM	i	i	i
O=C(NCCc1ccc2c(c1)OCCO2)c1ccccc1F	i	i	i	91.4	69.7	i
COc1ccc(OCCC(=O)N2CCOCC2)cc1	i	i	i	i	i	i
Cc1ccccc1OCCC(=O)N1CCN(S(=O)(=O)c2ccc(F)cc2)CC1	i	i	?	i	i	i
COC(=O)C1=C(C)NC(C)=C(C(=O)OCC2CCCO2)C1c1cccc(Br)c1 (stereo not drawn)	?	i	9.3µM	i	i	i
CCOC(=O)c1sc(NC(=O)CSc2nccc(C)n2)nc1C	i	i	i	i	i	i
COc1ccc(Cl)cc1NC(=O)CNC(c1ccccc1)c1ccccc1	1.7µM	i	?	i	i	i
Cc1ccc(/C=N/OC(=O)c2nn(C)cc2Cl)cc1	i	i	i	89	55	nt
CCCCc1nnc(NC(=O)C2=COCCO2)s1	i	i	i	68.8	39.6	i
COc1cc(-c2nc3ccccn3c2N)ccc1O	1.7µM	i	i	i	i	i
Cc1sc(N/N=C/c2cccnc2)nc1-c1ccc(Cl)cc1	i	i	13µM	i	15	i
CCOc1ccc(N(CC(=O)Nc2ccc(OC)cc2)S(C)(=O)=O)cc1	?	i	i	53	39	i
Cc1c(C)n(CCO)c2ncnc(Nc3ccc(F)cc3)c12	i	i	i[0.00184 µM]	68.7	i	i
CC(NC(=O)c1ccco1)C1COc2ccccc2O1 (stereo not drawn)	10.4µM	i	nt	i	i	i
SMILES	Pf growth 96h	SARS PLpro yeast	Pf growth 48h	Shiga inhibitor	Cycloheximide cs	NS1 function inh
Cn1cc(C(=O)NC2CCCCCCC2)c(=O)c2cc(S(=O)(=O)N3CCCC3)ccc21	8.3µM	i	?	i	i	i
CCOC(=O)CN1N=C(/C=C/c2ccc(C(C)C)cc2)CCC1=O	i	i	i	i	35	nt
CC(C)NC(=S)N1CCN(S(=O)(=O)c2cccc(C(F)(F)F)c2)CC1	?	i	?	i	i	i
COc1ccccc1NC(=O)Nc1nc(CC(=O)N2CCN(c3ccc(F)cc3)CC2)cs1	?	i	9.3µM	nt	nt	nt
CC(=O)Nc1cccc(OC(=O)N2CCOCC2)c1	?	i	i	i	i	i
Cc1cccc(-n2cc(C(=O)O)c(=O)cc2C)c1	i	i	i	i	i	nt
CS(=O)(=O)c1ncc(Cl)c(C(=O)N2CCN(c3cccc(Cl)c3)CC2)n1	nt	nt	nt	i	i	nt
